Results filed as inconclusive are left out. A call without a number means that no potency is given here. The source made the active and inactive calls. The call rests on the fitted dose curve; in most records, active means well fitted inhibition curve with a large enough effect; inconclusive means small, poorly fitted or top-dose-only effect; inactive means no such curve, though single readings can be large or run the other way.
The molecules below were run against Ubiquitin carboxyl-terminal hydrolase 2 (Homo sapiens) (UniProt O75604) (assay: Confirmation Concentration-response Assay for Inhibitors of Ubiquitin-specific Protease USP2a). Conditions: USP2 core, Ub-PLA2 coupled fluorescence, NBD C6-HPC; series mostly up to 38.3 µM.
Ubiquitin carboxyl-terminal hydrolase 2 (Homo sapiens), sequence (O75604 whole entry, looked up): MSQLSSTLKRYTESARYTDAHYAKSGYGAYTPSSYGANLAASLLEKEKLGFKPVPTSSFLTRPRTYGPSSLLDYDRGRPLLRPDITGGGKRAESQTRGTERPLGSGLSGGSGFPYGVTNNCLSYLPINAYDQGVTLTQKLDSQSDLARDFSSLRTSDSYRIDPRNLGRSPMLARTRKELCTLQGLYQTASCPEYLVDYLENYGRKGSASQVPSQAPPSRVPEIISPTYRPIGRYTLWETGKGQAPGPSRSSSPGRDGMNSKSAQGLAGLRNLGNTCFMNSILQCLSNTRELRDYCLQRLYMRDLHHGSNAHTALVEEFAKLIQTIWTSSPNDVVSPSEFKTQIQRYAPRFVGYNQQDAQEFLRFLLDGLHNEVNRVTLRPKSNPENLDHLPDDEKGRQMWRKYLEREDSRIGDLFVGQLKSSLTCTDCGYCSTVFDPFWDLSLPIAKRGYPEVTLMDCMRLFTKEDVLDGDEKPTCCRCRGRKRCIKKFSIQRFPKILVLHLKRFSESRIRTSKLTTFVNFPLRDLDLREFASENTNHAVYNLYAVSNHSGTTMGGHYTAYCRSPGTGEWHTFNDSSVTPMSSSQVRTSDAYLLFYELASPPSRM
Description: NIH Molecular Libraries Screening Centers Network [MLSCN] NIH Chemical Genomics Center [NCGC] MLSCN Grant: XO1-MH079852-01 PI Name: Nicholson, Ben. Progenra Inc, Malvern, PA NCGC Assay Overview: Homeostasis of cellular proteins is maintained through a combination of synthesis and degradation. The pathway that accounts for the majority of protein degradation is the ubiquitin-proteasomal pathway. Ubiquitin (Ub) is highly conserved in all cells and the generation of a multi-Ub chain typically targets proteins for degradation by the proteasome. However, ubiquitination is highly reversible and dynamic. Deubiquitination, the reverse process, is catalyzed through the action of enzymes referred to as isopeptidases or deubiquitinating enzymes (DUBs). This group of enzymes is collectively responsible for maintaining adequate pools of free ubiquitin and regulating the ubiquitination status of cellular proteins. The class of DUBs referred to as the ubiquitin-specific proteases (USP) family functions endoproteolytically to cleave Ub chains from a wide range of protein substrates. USP2a deubiquitinates fatty acid synthase (FASN) which has recently been identified as an emerging oncology target. To identify inhibitors of USP2a a cell-free assay was employed. […] The reporter enzyme chosen is phospholipase A2 (PLA2), which has an absolute requirement for a free amino terminus. Thus, fusion of a UBL to the N-terminus of PLA2 inactivates PLA2. When the UBL-PLA2 reporter enzyme is cleaved by USP2, the activated reporter can subsequently act on its substrate, which is the commercially available NBD C6-HPC (Invitrogen). Thus, this coupled assay gives a fluorescent read-out, which is generated through the cleavage of the PLA2 reporter enzyme. The assay, developed by Progenra, Inc. uses Ub-PLA2 and USP2a at near equal and low (nM) amounts and has been licensed for sale by LifeSensors, Inc. as the Ub-IsoPro1 kit.
NCGC Assay Protocol Summary: The assay buffer, prepared fresh at the day of the assay, contains 20mM Tris-HCl pH 8.0, 2mM CaCl2, 2mM beta-Mercaptoethanol, 0.1% DMSO. 3ul of 40nM (20nM final) USP2 core, which is stored on ice, is dispensed into a medium-binding black solid Kalypsys 1,536 well plate using the Kalypsys dispenser. The assay plate is then pinned with 23nL compound with the Kalypsys pintool in columns 5-48. The controls are pinned as follows: column 1&2 two-fold dilutions of 2M NEM in duplicate; column 3 DMSO; column 4 2M NEM (final concentration […]). The assay plate is incubated at RT for 30min. Subsequently, 3uL of 40nM (20nM final) Ub-PLA2 and 40uM (20uM final) NBD C6-HPC (stored on ice and protected from light) were dispensed into the plate using the Kalypsys dispenser. Plates were read immediately (0 Hour) on an Envision (Perkin Elmer) plate reader using the following wavelengths Ex 460nm /Em 535nm. Then, the assay plates were incubated for 2.5 hours and read again on the Envision using the same settings Data were normalized to the to AC100 inhibition (NEM). Concentration-response curves were fitted to the normalized data and the concentration-response curves were then classified based on curve quality (r2), response magnitude and degree of measured activity. The time zero reading was used to flag fluorescence artifacts. Keywords: ubiquitination, deubiquitination, proteases, profluorescent, MLSMR, MLSCN, NIH Roadmap, qHTS, NCGC

| SMILES | Potency |
| --- | --- |
| COc1ccc(Cl)cc1NC(=O)CSc1nc(=O)[nH]c2c1CCC2 | inactive |
| CCC(C)NC(=O)CSc1nc2cc3c(cc2c(=O)n1Cc1ccc(C(=O)NCCc2ccc(OC)c(OC)c2)cc1)OCO3 (centres undefined) | inactive |
| CCOC(=O)C1CCCN(c2c(C(=O)c3ccc(C)cc3)cnc3ccc(OCC)cc23)C1 (centres undefined) | 3.16 µM (active) |
| CCS(=O)(=O)c1nc(S(=O)(=O)c2ccc(C)cc2)c(NCC(C)C)s1 | 2.82 µM (active) |
| CCCCCC(=O)N1c2ccccc2C(C)(c2ccccc2)CC1(C)C (centres undefined) | 12.6 µM (active) |
| Cc1ccc([C@H]2Nc3ccc(S(=O)(=O)Nc4cccc(Cl)c4C)cc3[C@H]3C=CC[C@H]32)cc1 | 7.94 µM (active) |
| COc1ccc(C(=O)/C=C/c2cn(CC(O)CN(CC(C)C)CC(C)C)c3ccccc23)cc1OC (centres undefined) | 12.6 µM (active) |
| COC(=O)c1c(NC(=O)CS(=O)(=O)c2ccc(C)cc2)sc2c1CCCCC2 | inactive |
| O=C(CCS(=O)(=O)c1ccccc1)N(Cc1cccnc1)c1nc2c(Cl)cccc2s1 | inactive |
| Cc1ccc(S(=O)(=O)Cc2nc(-c3ccc(C(=O)NCc4ccccc4F)cc3)oc2C)cc1 | 14.1 µM (active) |
| Cc1cc(C)c2nc(N(Cc3cccnc3)C(=O)CCS(=O)(=O)c3ccccc3)sc2c1 | inactive |
| Oc1c(C(Nc2ccccn2)c2ccccc2F)ccc2cccnc12 (centres undefined) | inactive |
| Cc1ccc(-n2nc3c(=O)n(CCCC(=O)NCCc4ccccc4Cl)nc(C)c3c2C)cc1 | 11.2 µM (active) |
| CCc1ccc(C(=O)c2c(N)c(-c3nc(-c4ccc5c(c4)OCO5)cs3)c3ccccn23)cc1 | inactive |
